Results on eight sequences are retold here after PMC7862700, “An all-to-all approach to the identification of sequence-specific readers for epigenetic DNA modifications on cytosine”.

Test in all cases: DAPPL (digital affinity profiling via proximity ligation, sequencing); 10 mM Tris-HCl pH 7.5, 50 mM NaCl, 1 mM DTT, 4% glycerol, room temperature, 30 min; GST-TFs on glutathione beads, 16-mer random dsDNA library, 0.1% formaldehyde crosslink after washing; high values mean tight binding
Holding throughout (details): protein: recombinant; tags: N-terminal GST; dsDNA, one strand shown

One test deals with T1, ERF (Homo sapiens, UniProt P50548 1-548).
T1 sequence: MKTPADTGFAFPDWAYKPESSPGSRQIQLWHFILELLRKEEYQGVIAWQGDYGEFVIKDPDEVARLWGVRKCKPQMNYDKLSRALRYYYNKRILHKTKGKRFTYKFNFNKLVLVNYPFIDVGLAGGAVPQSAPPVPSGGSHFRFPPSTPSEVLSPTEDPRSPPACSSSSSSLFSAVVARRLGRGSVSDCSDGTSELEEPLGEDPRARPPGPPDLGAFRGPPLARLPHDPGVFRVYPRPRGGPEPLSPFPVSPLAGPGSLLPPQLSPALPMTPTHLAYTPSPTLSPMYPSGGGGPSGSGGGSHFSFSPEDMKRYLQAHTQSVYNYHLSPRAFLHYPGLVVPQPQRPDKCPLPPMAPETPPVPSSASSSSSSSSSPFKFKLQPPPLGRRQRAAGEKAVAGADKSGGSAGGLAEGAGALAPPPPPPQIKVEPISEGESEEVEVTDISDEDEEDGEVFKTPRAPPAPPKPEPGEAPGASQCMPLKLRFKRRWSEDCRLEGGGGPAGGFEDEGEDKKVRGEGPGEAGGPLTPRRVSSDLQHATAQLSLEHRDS
In a few lines:
(§1)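 Human transcription factors carrying a GST fusion were produced in yeast, bound to glutathione beads, tagged with DNA barcodes and pooled together with a tag-only sample. Each pool was held with 200 nmole of a random double-stranded 16-mer DNA library in Tris/NaCl/DTT/glycerol buffer for 30 min at room temperature, then washed, crosslinked in 0.1% formaldehyde, proximity-ligated with BsaI/T4 ligase (1 h, 37 °C), PCR-amplified and sequenced on an Illumina NextSeq500. Binding signal is the read frequency of each hexamer for a given factor divided by its frequency in the tag-only sample.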

The target in a further test is T2, ETV3L (Homo sapiens, UniProt Q6ZN32 1-361).
T2 sequence: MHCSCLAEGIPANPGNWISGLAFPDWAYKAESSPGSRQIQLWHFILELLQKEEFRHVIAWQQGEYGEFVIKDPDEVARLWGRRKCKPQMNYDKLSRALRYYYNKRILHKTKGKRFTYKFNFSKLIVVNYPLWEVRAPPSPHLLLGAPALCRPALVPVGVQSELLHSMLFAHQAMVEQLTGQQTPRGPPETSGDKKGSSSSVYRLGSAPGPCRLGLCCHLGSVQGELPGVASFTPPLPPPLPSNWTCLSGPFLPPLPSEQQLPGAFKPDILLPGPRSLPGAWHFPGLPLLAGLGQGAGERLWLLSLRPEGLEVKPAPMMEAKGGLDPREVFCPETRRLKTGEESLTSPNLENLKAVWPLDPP
The procedure, abridged:
as §1

The target of another test is T3, ETS2 (Homo sapiens, UniProt P15036 1-469).
T3 sequence: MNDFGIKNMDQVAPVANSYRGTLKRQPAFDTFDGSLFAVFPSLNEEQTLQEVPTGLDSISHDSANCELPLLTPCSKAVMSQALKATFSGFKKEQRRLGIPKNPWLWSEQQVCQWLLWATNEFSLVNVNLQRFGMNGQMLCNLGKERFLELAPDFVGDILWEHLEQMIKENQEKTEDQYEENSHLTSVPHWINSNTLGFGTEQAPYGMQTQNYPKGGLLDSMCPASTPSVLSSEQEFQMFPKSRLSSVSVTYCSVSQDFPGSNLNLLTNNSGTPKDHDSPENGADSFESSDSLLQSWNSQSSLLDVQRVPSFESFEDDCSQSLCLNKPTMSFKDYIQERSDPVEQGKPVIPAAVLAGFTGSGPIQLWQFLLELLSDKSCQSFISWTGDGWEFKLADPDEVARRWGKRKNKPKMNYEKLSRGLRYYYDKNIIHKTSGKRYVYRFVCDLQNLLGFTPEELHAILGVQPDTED
The procedure, abridged:
as §1

Another test concerns the target T4, SPDEF (Homo sapiens, UniProt O95238 1-335).
T4 sequence: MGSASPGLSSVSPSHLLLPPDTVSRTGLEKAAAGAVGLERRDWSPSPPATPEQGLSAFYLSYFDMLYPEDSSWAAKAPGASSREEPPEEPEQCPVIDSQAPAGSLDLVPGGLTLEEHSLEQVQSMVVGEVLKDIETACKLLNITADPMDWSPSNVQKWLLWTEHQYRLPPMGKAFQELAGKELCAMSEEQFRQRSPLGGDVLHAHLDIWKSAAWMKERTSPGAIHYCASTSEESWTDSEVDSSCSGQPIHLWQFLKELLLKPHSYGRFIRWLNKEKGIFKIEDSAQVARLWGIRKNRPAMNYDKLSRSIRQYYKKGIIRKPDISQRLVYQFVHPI
The procedure, abridged:
as §1

Another test addresses T5, ETV7 (Homo sapiens, UniProt Q9Y603 1-341).
T5 sequence: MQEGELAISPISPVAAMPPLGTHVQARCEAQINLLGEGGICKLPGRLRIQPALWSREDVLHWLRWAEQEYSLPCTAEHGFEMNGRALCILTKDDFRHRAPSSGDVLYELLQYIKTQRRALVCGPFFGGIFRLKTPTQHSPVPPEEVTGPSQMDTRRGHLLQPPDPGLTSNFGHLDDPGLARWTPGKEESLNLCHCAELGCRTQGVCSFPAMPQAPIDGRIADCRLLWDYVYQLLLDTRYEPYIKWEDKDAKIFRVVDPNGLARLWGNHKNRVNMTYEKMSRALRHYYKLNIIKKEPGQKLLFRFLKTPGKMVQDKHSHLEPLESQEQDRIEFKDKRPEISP
The procedure, abridged: as §1

For the next test, the target named is T6, ELF5 (Homo sapiens, UniProt Q9UKW6-2 1-255).
T6 sequence: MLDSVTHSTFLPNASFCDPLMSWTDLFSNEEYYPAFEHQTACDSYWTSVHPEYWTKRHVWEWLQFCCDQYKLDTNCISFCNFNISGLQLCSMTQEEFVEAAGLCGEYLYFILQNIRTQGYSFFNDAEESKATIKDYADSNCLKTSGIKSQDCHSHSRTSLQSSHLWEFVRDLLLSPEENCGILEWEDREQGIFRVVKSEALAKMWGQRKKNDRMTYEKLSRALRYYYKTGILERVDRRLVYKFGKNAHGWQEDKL
The procedure, abridged: as §1

In the next test the target is T7, ETV3 (Homo sapiens, UniProt P41162-2 1-143).
T7 sequence: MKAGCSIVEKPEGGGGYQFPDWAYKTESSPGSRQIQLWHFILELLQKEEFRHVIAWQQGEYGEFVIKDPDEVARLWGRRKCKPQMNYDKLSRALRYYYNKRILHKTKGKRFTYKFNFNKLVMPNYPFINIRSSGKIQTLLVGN
The procedure, abridged:
as §1

The target in a further test is ETV6 (Homo sapiens, UniProt P41212 1-452). In a few lines: as §1
ETV6, sequence (P41212 whole entry): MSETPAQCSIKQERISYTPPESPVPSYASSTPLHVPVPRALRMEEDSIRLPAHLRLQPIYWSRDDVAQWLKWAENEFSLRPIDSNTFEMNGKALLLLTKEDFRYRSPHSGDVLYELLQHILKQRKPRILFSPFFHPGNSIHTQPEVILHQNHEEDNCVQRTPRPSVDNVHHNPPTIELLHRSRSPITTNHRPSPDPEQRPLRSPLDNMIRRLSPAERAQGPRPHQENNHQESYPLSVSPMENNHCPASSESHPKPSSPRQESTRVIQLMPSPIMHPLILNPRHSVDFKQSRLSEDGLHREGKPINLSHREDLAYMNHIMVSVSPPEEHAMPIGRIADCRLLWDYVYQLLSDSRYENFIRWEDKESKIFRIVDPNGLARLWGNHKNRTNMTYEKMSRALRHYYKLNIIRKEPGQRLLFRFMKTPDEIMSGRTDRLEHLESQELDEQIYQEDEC

Consider AAAGAT, for which the binding signal in the test with ERF is 1.24 fold enrichment (6-mer frequency, TF over GST control); with ETV3L it was 1.17 fold enrichment (6-mer frequency, TF over GST control); with ETS2, 1.16 fold enrichment (6-mer frequency, TF over GST control); in the test with SPDEF, 1.23 fold enrichment (6-mer frequency, TF over GST control); in the test with ETV7 it was 1.12 fold enrichment (6-mer frequency, TF over GST control); with ELF5, 1.15 fold enrichment (6-mer frequency, TF over GST control). Moreover, the binding signal in the test with ETV3 is 1.28 fold enrichment (6-mer frequency, TF over GST control); in the test with ETV6, 1.17 fold enrichment (6-mer frequency, TF over GST control).
As for CTCCAT, the binding signal with ERF is 1.37 fold enrichment (6-mer frequency, TF over GST control); in the test with ETV3L, 1.21 fold enrichment (6-mer frequency, TF over GST control); with ETS2, 1.36 fold enrichment (6-mer frequency, TF over GST control); with SPDEF, 1.39 fold enrichment (6-mer frequency, TF over GST control); with ETV7, 1.13 fold enrichment (6-mer frequency, TF over GST control); with ELF5, 1.24 fold enrichment (6-mer frequency, TF over GST control). For the same sequence, the binding signal is 1.27 fold enrichment (6-mer frequency, TF over GST control) with ETV3 and 1.35 fold enrichment (6-mer frequency, TF over GST control) in the test with ETV6.
On to ACACAA, for which the binding signal with ERF is 1.26 fold enrichment (6-mer frequency, TF over GST control); in the test with ETV3L, 1.2 fold enrichment (6-mer frequency, TF over GST control); in the test with ETS2, 1.25 fold enrichment (6-mer frequency, TF over GST control); with SPDEF it was 1.17 fold enrichment (6-mer frequency, TF over GST control); with ETV7, 1.08 fold enrichment (6-mer frequency, TF over GST control); with ELF5, 1.17 fold enrichment (6-mer frequency, TF over GST control). Besides, the binding signal in the test with ETV3 is 1.13 fold enrichment (6-mer frequency, TF over GST control); in the test with ETV6 it was 1.2 fold enrichment (6-mer frequency, TF over GST control).
For AACTAT, the binding signal in the test with ERF is 1.17 fold enrichment (6-mer frequency, TF over GST control); in the test with ETV3L it was 1.28 fold enrichment (6-mer frequency, TF over GST control); with ETS2, 1.45 fold enrichment (6-mer frequency, TF over GST control); with SPDEF, 1.42 fold enrichment (6-mer frequency, TF over GST control); with ETV7 it was 1.38 fold enrichment (6-mer frequency, TF over GST control); in the test with ELF5, 1.45 fold enrichment (6-mer frequency, TF over GST control). Moreover, the binding signal in the test with ETV3 was 1.28 fold enrichment (6-mer frequency, TF over GST control); with ETV6 it was 1.33 fold enrichment (6-mer frequency, TF over GST control).
TACTCG: the binding signal in the test with ERF is 1.3 fold enrichment (6-mer frequency, TF over GST control); with ETV3L it was 1.27 fold enrichment (6-mer frequency, TF over GST control); in the test with ETS2 it was 1.28 fold enrichment (6-mer frequency, TF over GST control); with SPDEF it was 1.2 fold enrichment (6-mer frequency, TF over GST control); in the test with ETV7, 1.27 fold enrichment (6-mer frequency, TF over GST control); with ELF5 it was 1.25 fold enrichment (6-mer frequency, TF over GST control). Moreover, the binding signal in the test with ETV3 is 1.28 fold enrichment (6-mer frequency, TF over GST control); with ETV6, 1.28 fold enrichment (6-mer frequency, TF over GST control).
Regarding TACATC, the binding signal in the test with ERF is 1.63 fold enrichment (6-mer frequency, TF over GST control); in the test with ETV3L, 1.55 fold enrichment (6-mer frequency, TF over GST control); with ETS2 it was 1.66 fold enrichment (6-mer frequency, TF over GST control); with SPDEF, 2.97 fold enrichment (6-mer frequency, TF over GST control); with ETV7, 1.59 fold enrichment (6-mer frequency, TF over GST control); with ELF5, 1.81 fold enrichment (6-mer frequency, TF over GST control). The binding signal in the test with ETV3 is 1.68 fold enrichment (6-mer frequency, TF over GST control); with ETV6 it was 1.57 fold enrichment (6-mer frequency, TF over GST control).
As to GAAACG, the binding signal with ERF was 1.27 fold enrichment (6-mer frequency, TF over GST control); with ETV3L, 1.18 fold enrichment (6-mer frequency, TF over GST control); with ETS2 it was 1.17 fold enrichment (6-mer frequency, TF over GST control); with SPDEF, 1.23 fold enrichment (6-mer frequency, TF over GST control); with ETV7 it was 1.4 fold enrichment (6-mer frequency, TF over GST control); in the test with ELF5, 1.29 fold enrichment (6-mer frequency, TF over GST control). For the same sequence, the binding signal with ETV3 was 1.28 fold enrichment (6-mer frequency, TF over GST control); in the test with ETV6, 1.34 fold enrichment (6-mer frequency, TF over GST control).
Consider GTTCAA, for which the binding signal was 1.14 fold enrichment (6-mer frequency, TF over GST control) with ERF; 1.19 fold enrichment (6-mer frequency, TF over GST control) with ETV3L; 1.14 fold enrichment (6-mer frequency, TF over GST control) in the test with ETS2; 1.22 fold enrichment (6-mer frequency, TF over GST control) with SPDEF; 1.03 fold enrichment (6-mer frequency, TF over GST control) in the test with ETV7; 1.12 fold enrichment (6-mer frequency, TF over GST control) with ELF5. Moreover, the binding signal was 1.15 fold enrichment (6-mer frequency, TF over GST control) in the test with ETV3 and 1.16 fold enrichment (6-mer frequency, TF over GST control) with ETV6.
